Screen size: about 420,000 compounds; about 64,000 (15%) were called active. Roughly 27% stayed inconclusive and do not appear here. A selection follows. A number with no mark means an inactive call. Calls follow the shape of the dose curve; as a rule, active = well fitted inhibition curve with a large enough effect; inconclusive = small, poorly fitted or top-dose-only effect; inactive = flat fitted curve, though single readings scatter.
% is scaled to controls: 0 for no effect and ±100 for the full control effect; potency is read from the fitted curve at half-maximal effect.

The experiment in a line: qHTS for Inhibitors of human tyrosyl-DNA phosphodiesterase 1 (TDP1): qHTS in cells in absence of CPT. Also: nearly all actives have a fitted effect of over 55% in size. Particulars: DT40 Tdp1-/- hTDP1 cells, no CPT, ATP luminescence, 48 h; activity change, negative = growth inhibition: at 46.2 µM (top of the series). In short, it runs like this:
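Seeded 400 DT40-hTDP1 cells/well (vehicle DMSO, no 20 nM CPT); pinned compounds; ≥48 hr at 37 °C; CellTiter-Glo luminescence as viability measure.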
Take `COc1ccc(NC(=O)CC2C(=O)NC3CCCCC3N2C(=O)c2ccc(F)cc2)cc1` (stereo not drawn): the “activity change, negative = growth inhibition” value is -19.5%.
Same read-out and setting: for `O=C(/C=C/c1ccco1)NC(=S)N1CCCCC1` the value was -10.6%; for `Cc1cc(NC(=O)c2cccc(N3C(=O)CCC3=O)c2)no1`, -17.9%; for `CCOC(=O)c1c(C)[nH]c(=S)c(C#N)c1-c1ccccc1`, -20.4%.
`O=C(CSc1nc2nccnc2c(=O)n1CCc1c[nH]c2ccccc12)Nc1ccccc1F`: the Potency was 8.2 µM (active).
Take `Cc1ccc(S(=O)(=O)N2CCN(C(=O)c3ccc(-n4cncn4)c([N+](=O)[O-])c3)CC2)cc1`: the “activity change, negative = growth inhibition” value was -29.7%.
Turning to `COc1ccc2c(c1)Cc1sc(NC(=O)c3ccccc3Br)nc1-2`, the Potency is 18.4 µM (active).
Take `Cc1cc(C)c2cc(C#N)c(N3CCNCC3)nc2c1`: the Potency was 18.4 µM (active).
Consider `O=C(CCC(=O)N1CCN(S(=O)(=O)c2ccccc2)CC1)NC1CCCc2ccccc21` (stereo not drawn), for which the “activity change, negative = growth inhibition” value is -23.6%.
On to `CCN1/C(=C/C(=S)Nc2ccccc2)Sc2ccccc21`, for which the Potency is 4.11 µM (active).
As to `Cc1ccc(SC(CC(=O)c2ccc(C(C)(C)C)cc2)C(=O)O)cc1` (stereo not drawn), the Potency was 2.91 µM (active).
For `Cc1cccc(-c2c(NC(=O)c3ccco3)oc3ccc(Cl)cc3c2=O)c1`, the Potency is 25.9 µM (active).
Take `CC(C)(C)C(=O)N1CCC[C@@]1(CO)C(=O)O`: the “activity change, negative = growth inhibition” value is -3.05%.
With `COc1ccccc1CNc1cc(-c2ccccc2CN(C)C)ncn1`, the “activity change, negative = growth inhibition” value was -17.6%.
On to `Nc1nc(C23CC4CC(CC(C4)C2)C3)cs1`, for which the “activity change, negative = growth inhibition” value was -15.4%.
Same read-out and setting: with `O=C(Nc1ccc(F)cc1)Nc1nnc([C@H]2C[C@H](O)[C@@H](CO)O2)s1` the figure was -21.8%; with `COC(=O)[C@@H]1CCCN1C(=O)c1cc(COc2cccc3cccnc23)on1`, -10.1%; with `O=C(O)CCC(=O)NCc1ccc2[nH]c3c(c2c1)CCCC3`, -2.01%.
The same measure, in the same setting: with `CC(Oc1ccc(Cl)cc1)C(=O)Nc1ncccn1` (stereo not drawn) the figure was -16.2%; with `Cc1cc(Nc2cccc(F)c2)n2ncnc2n1`, -1.84%; with `COc1ccc2nc(Nc3nc4cc5c(cc4s3)OCCO5)sc2c1`, -11.8%.
As to `CCN(CC)S(=O)(=O)c1ccc(Cl)c(NC(=O)c2ccncc2)c1`, the “activity change, negative = growth inhibition” value was -13.3%.
For `O=C(Nc1cccc(F)c1)N1C2CCC1CC(O)(c1cccnc1)C2` (stereo not drawn), the “activity change, negative = growth inhibition” value is -5.57%.
As for `Cc1ccc(C(=O)N/N=C/c2sc(=O)n(Cc3cccc(C(=O)O)c3)c2Cl)cc1`, the “activity change, negative = growth inhibition” value is -2.17%.
Same read-out and setting: with `CN1CCN(C(=O)C2C3C=CC(C3)C2C(=O)O)CC1` (stereo not drawn) the figure was -1.9%; with `CC(=O)c1ccccc1NC(=O)COC(=O)C1COc2ccccc2O1` (stereo not drawn), -5.47%; with `Nc1ccc(Cl)c(S(=O)(=O)Nc2ccccc2Cl)c1`, -16.2%.
For the molecule `OC[C@H]1O[C@@H](c2nc(-c3nc(-c4ccc(F)cc4)no3)cs2)[C@H](O)[C@@H](O)[C@H]1O`, the “activity change, negative = growth inhibition” value is -1.45%.
Regarding `O=C(NCCc1ccccn1)c1cc(C(=O)C2CCCCC2)c[nH]1`, the “activity change, negative = growth inhibition” value was -23.5%.
For the molecule `C=CCNc1cnn(-c2ccc(C)cc2)c(=O)c1Cl`, the “activity change, negative = growth inhibition” value was -2.77%.
Consider `CCOC(=O)C1CCN(C(=O)Cn2cc(C#N)c3ccccc32)CC1`, for which the “activity change, negative = growth inhibition” value is -11.5%.
With `CNC1(c2nnnn2-c2c(C)cccc2C)CCOC(C)(C)C1` (stereo not drawn), the “activity change, negative = growth inhibition” value was 15.9%.
Regarding `COc1ccc(C2CC(=O)C=C(NCC3CCCO3)C2)cc1` (stereo not drawn), the “activity change, negative = growth inhibition” value was 0.462%.
Regarding `O=C1C(=O)N(CCCN2CCOCC2)C(c2ccc([N+](=O)[O-])cc2)/C1=C(\O)c1ccc2c(c1)OCCO2` (stereo not drawn), the “activity change, negative = growth inhibition” value was 4.62%.
As for `Cc1cccc(S(=O)(=O)c2cn(Cc3ccccc3)c3cc(N4CCOCC4)c(F)cc3c2=O)c1`, the Potency is 20.6 µM (active).
In the case of `CCOC(=O)C(C)n1nc(-c2ccccc2)c2ccccc2c1=O` (stereo not drawn), the Potency was 14.6 µM (active).
As to `S=C(NCc1ccco1)NCc1ccccc1Cl`, the “activity change, negative = growth inhibition” value is 13.1%.
Take `C[n+]1ccccc1C1CCCC/C1=N\Nc1ccc([N+](=O)[O-])cc1[N+](=O)[O-]` (stereo not drawn): the “activity change, negative = growth inhibition” value is -16.1%.
On the same count and under the same terms, for `CCOC(=O)C(NC(=O)CC(C)C)(Nc1sc2c(c1C(N)=O)CCCC2)C(F)(F)F` (stereo not drawn) the value was -25.5%; for `CCCCn1c(=O)c2oc3ccccc3c2n(CC(=O)Nc2ccccc2OC)c1=O`, -4.94%; for `Cc1ccc(/C=N/NC(=O)Cn2ccc(C(F)(F)F)n2)o1`, -0.299%.
On to `C=O`, for which the “activity change, negative = growth inhibition” value is 1.38%.
Turning to `Cc1ccnc(NS(=O)(=O)c2ccc(NC(=O)c3ccc(S(=O)(=O)N4CCOCC4)cc3)cc2)n1`, the “activity change, negative = growth inhibition” value was -8.99%.
On the same count and under the same terms, with `Clc1nc(NC2CCCC2)nc(N2CCOCC2)n1` the figure was -27.4%.
As to `Cc1ccc(OCC(=O)N/N=C/c2ccncc2)cc1`, the “activity change, negative = growth inhibition” value is -27.9%.
On to `Cc1ccc(S(=O)(=O)N2CCN(C(=O)Cc3sc(C)nc3-c3ccc(F)cc3)CC2)c(C)c1`, for which the Potency was 18.4 µM (active).
As for `CCCC(=O)Nc1cccc(-c2cn3ccsc3n2)c1`, the “activity change, negative = growth inhibition” value was -28.8%.
For the molecule `O=C(Nc1cccc(F)c1)[C@@H]1CCCN1`, the “activity change, negative = growth inhibition” value was 7.69%.
With `CC(C)CCN(C(=O)Nc1ccc(Cl)c(Cl)c1)C(C)c1cccs1` (stereo not drawn), the Potency is 18.4 µM (active).
On to `COc1cc2c(cc1OC)CN(CC(=O)Nc1ccc(F)cc1)CC2`, for which the “activity change, negative = growth inhibition” value is -8.18%.
For `COc1ccc(C(C)(O)c2nc(-c3cc(F)cc(F)c3)cs2)cc1` (stereo not drawn), the Potency was 16.4 µM (active).
For the molecule `CC(C(=O)O)n1cnc2sc3c(c2c1=O)CCCC3` (stereo not drawn), the “activity change, negative = growth inhibition” value was 7.09%.
For `CN1CCN(C(=O)Cn2c(C(F)(F)F)nc3ccccc32)CC1`, the “activity change, negative = growth inhibition” value is -1.67%.

For the origin of these results see PubChem BioAssay AID686978 (National Center for Advancing Translational Sciences (NCATS), 2013).
